Test results from PubChem BioAssay (NCATS).
Records with an inconclusive call do not appear. Activity calls are given as the source filed them. Unless noted, the call rests on the fitted dose curve; in most records, active means well fitted curve in the direction sought with a large enough effect; inconclusive means small, poorly fitted or top-dose-only effect, or another doubt; inactive means no such curve, though single readings can be large; an effect the other way counts as inactive or inconclusive.

What was measured:
[1] = Confirmation and Secondary Assay for Modulators of Hemoglobin Beta Chain Splicing at IVS2 705 locus (AID 930);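 further: HeLa cells stably expressing the EGFP-705 splicing reporter; GFP fluorescence per well restored by corrected splicing of the IVS2-705 intron in EGFP; series mostly up to about 46 µM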
In short: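 Splice-correction reporter: EGFP cDNA split by beta-globin intron 2 bearing the 705 mutation, stably in HeLa. Compound incubation 2 days, 37C; fluorescent objects 5-250 µm summed per well.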

[2] = Cell Viability - LYMP2-001 (AID 921); further: series mostly up to about 92 µM; nearly all actives have a fitted effect of over 70% in size
In short: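 CellTiter-Glo luminescence (intracellular ATP) after 24 hr compound exposure at 37 C, 2500 lymphoblastoid cells/well in complete medium. AC50 fitted with standard Hill equation; tetraoctylammonium bromide positive control.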

[3] = MultiTox-Fluor Cytotoxicity Assay - LYMP1-001 - Dead Cells (AID 946)
In short: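 Cytotoxicity as increased dead-cell protease fluorescence (bis-AAF-R110, 485/520 nm), read 60 min after MultiTox-Fluor reagent. Human lymphoblastoid line exposed 16 h; Hill-fitted AC50, with DMSO as 0% and 15 uM tetraoctylammonium bromide as 100%.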

[4] = MultiTox-Fluor Cytotoxicity Assay - LYMP1-001 - Live Cells (AID 947)
[5] = Cell Viability - LYMP1-002 - Assay at 16 hr (AID 948)
In short: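 LYMP1-002 human lymphoblastoid cells, 2500/well; 5 hr 37 C; cpd 16 hr 37 C; CellTiter-Glo 30 min RT; luminescence (ATP). Concentration-response, Hill-fit AC50. Pos ctrl tetraoctylammonium bromide.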

[6] = MultiTox-Fluor Cytotoxicity Assay - LYMP1-002 - Live Cells (AID 955);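 further: cells exposed to compound for 16 hours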
In short: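 Cytotoxicity in the human lymphoblastoid line LYMP1-002 is measured as loss of live-cell protease activity after 16 h treatment in complete culture medium. AC50 is derived from Hill-equation fits of qHTS concentration-response data.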

[7] = MultiTox-Fluor Cytotoxicity Assay - LYMP1-002 - Dead Cells (AID 960); further: nearly all actives have a fitted effect of over 60% in size
In short: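 Acute cytotoxicity in a human lymphoblastoid line is scored as rising dead-cell protease signal after 16 hr exposure at 37 C, measured fluorometrically (485/520).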

[8] = MultiTox-Fluor Cytotoxicity Assay - LYMP1-003 - Dead Cells (AID 961); further: nearly all actives have a fitted effect of over 70% in size; further: potency means the concentration at half of the fitted maximal effect
In short: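 Dead-cell protease release, detected as bis-AAF-R110 fluorescence at 485/520 nm, was measured in LYMP1-003 cells after 16 h compound treatment at 37 C. AC50 values came from Hill-modeled qHTS curves normalized to DMSO (0%) and 15 uM tetraoctylammonium bromide (100%).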

[9] = Cell Viability - LYMP1-003 - Assay at 24 hr (AID 963)
In short: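 Acute toxicity in LYMP1-003 lymphoblastoid cells: 24 hr compound treatment at 37 C, ATP measured with CellTiter-Glo after 30 min at room temperature. AC50 derived by fitting the Hill equation to qHTS titrations.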

[10] = Cell Viability - LYMP1-003 - Assay at 40 hr (AID 964); further: series mostly up to about 92 µM; nearly all actives have a fitted effect of over 60% in size
In short: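 This qHTS cytotoxicity screen treats human lymphoblastoid cells (LYMP1-003) with compounds for 40 hr and quantifies cellular ATP via luciferase luminescence.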

[11] = Cell Viability - LYMP2-003 (AID 965);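 further: cells exposed to compounds for 24 h before reading; nearly all actives have a fitted effect of over 50% in size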
In short: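 CellTiter-Glo luminescence (cellular ATP) after 24 h compound exposure at 37 C in complete medium; 2500 cells/well, 5 h settling beforehand. Concentration-response fitted to standard Hill equation for AC50. Tetraoctylammonium bromide served as positive control.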

[12] = Cell Viability - LYMP2-004 (AID 966); further: nearly all actives have a fitted effect of over 65% in size
In short: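 Acute toxicity is scored as a concentration-dependent drop in intracellular ATP, quantified by luciferase luminescence, in human lymphoblastoid cells exposed to compound for 24 hr. AC50 derives from Hill-equation modelling.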

[13] = Cell Viability - LYMP2-005 (AID 967); further: series mostly up to about 92 µM
In short: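 Steps: seed 2500 LYMP2-005 cells/well, incubate 5 h at 37 C, add compound, incubate 24 h at 37 C, add CellTiter-Glo, wait 30 min at RT, read luminescence. Concentration-response data fitted to Hill equation for AC50.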

[14] = Cell Viability - LYMP2-009 (AID 968); further: series mostly up to about 92 µM; nearly all actives have a fitted effect of over 55% in size
[15] = qHTS Assay for Identification of Small Molecule Agonists for Thrombopoietin (TPO) Signaling Pathway (AID 917)
In short: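 Activators of TPO signaling were sought in murine Ba/F3 cells transfected with the human receptor, using a luciferase gene driven by the Glycoprotein IIb promoter; 24-hr compound exposure at 37 C alongside 26 pM TPO, in IL-3-free medium.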

[16] = molecular target: Muscarinic acetylcholine receptor M1 (Rattus norvegicus) (UniProt P08482); test: qHTS Assay for Antagonists of Acetylcholine Muscarinic M1 Receptor: Measurement of IP-One Response (AID 944); further: nearly all actives have a fitted effect of over 75% in size; further: potency means the concentration at half of the fitted maximal effect
In short: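 Steps: plate transfected CHO-M1 cells overnight; add test compound, 10 min; add carbachol (200 nM, EC80) in stimulation buffer with LiCl; incubate 30 min; add labelled IP1 tracer and anti-IP1 antibody in lysis buffer; read HTRF after 10 min.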

[17] = molecular target: Pyruvate kinase (Leishmania mexicana) (UniProt Q27686); test: qHTS Validation Assay for Inhibitors of Leishmania Mexicana Pyruvate Kinase (AID 945)
In short: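 The enzyme is a highly purified E451W mutant of LmPYK used at 0.2 nM. It converts 0.5 mM PEP and 0.1 mM ADP over 1 h at room temperature; product ATP is quantified by luciferase luminescence relative to DMSO controls.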

[18] = molecular target: Pyruvate kinase PKM (Homo sapiens) (UniProt P14618); test: qHTS Assay for Activators of Human Muscle Pyruvate Kinase (AID 954; active means well fitted curve in the direction sought with a large enough effect, not every such curve was filed as active)
In short: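 Human PKM2 activity is measured as ATP generation, detected by luciferase-coupled luminescence. The enzyme (0.1 nM) acts on 0.5 mM PEP and 0.1 mM ADP for 1 h at ambient temperature; data are normalized to uninhibited and full-inhibition wells.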

[19] = molecular target: Muscarinic acetylcholine receptor M1 (Rattus norvegicus) (UniProt P08482); test: qHTS Assay for Antagonists of Acetylcholine Muscarinic M1 Receptor: Kinetic Measurement of Intracellular Calcium Response (AID 943);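 further: Fluo-4 calcium signal as peak divided by basal fluorescence over 4 min; series mostly up to about 35 µM; nearly all actives have a fitted effect of over 75% in size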
In short: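 Intracellular calcium flux, recorded with Fluo-4 in a kinetic plate reader, served as signal; the response to carbachol at EC80 (100 nM final) was taken as maximal over minimal fluorescence after a 10 min compound pre-incubation in rat M1-CHO cells.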

[20] = qHTS Assay for Identification of Small Molecule Antagonists for Thrombopoietin (TPO) Signaling Pathway (AID 918); details: TPO-dependent cell signaling reporter, antagonist mode; further: potency means the concentration at half of the fitted maximal effect; nearly all actives have a fitted effect of over 60% in size
In short: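 First, Ba/F3 reporter cells expressing human TPO receptor were held overnight without IL-3. Next, compound and 26 pM TPO were added. After 24 hrs incubation at 37 C, luciferase luminescence under the Glycoprotein IIb promoter was recorded.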

Measured: Potency

Muscarinic acetylcholine receptor M1 (Rattus norvegicus), sequence (P08482 whole entry, looked up): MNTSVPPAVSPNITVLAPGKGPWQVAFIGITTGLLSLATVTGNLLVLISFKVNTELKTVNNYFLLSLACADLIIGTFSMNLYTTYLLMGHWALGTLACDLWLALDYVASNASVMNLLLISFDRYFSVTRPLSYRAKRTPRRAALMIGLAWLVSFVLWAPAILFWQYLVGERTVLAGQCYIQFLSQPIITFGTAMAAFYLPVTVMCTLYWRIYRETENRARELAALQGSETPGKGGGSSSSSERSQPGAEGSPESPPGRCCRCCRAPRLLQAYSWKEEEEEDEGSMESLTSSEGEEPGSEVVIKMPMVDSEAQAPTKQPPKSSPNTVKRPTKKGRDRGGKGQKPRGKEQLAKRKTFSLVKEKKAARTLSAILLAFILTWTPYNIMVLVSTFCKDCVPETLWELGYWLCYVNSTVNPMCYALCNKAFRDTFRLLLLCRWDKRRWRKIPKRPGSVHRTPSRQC
Pyruvate kinase (Leishmania mexicana), sequence (Q27686 2-499 E452W): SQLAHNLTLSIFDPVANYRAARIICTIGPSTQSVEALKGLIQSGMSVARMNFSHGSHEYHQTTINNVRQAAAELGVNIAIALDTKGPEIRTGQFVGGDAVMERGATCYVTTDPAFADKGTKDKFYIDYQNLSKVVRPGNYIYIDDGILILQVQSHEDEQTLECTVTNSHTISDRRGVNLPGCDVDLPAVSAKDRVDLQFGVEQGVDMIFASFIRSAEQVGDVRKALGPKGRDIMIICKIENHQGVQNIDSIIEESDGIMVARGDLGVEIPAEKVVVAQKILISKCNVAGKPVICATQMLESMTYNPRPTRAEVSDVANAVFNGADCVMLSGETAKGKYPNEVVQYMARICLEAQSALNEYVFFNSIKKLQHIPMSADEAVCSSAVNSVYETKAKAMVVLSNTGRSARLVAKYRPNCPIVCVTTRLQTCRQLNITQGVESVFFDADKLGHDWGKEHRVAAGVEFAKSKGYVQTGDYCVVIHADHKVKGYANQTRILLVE
Pyruvate kinase PKM (Homo sapiens), sequence (P14618 whole entry, looked up): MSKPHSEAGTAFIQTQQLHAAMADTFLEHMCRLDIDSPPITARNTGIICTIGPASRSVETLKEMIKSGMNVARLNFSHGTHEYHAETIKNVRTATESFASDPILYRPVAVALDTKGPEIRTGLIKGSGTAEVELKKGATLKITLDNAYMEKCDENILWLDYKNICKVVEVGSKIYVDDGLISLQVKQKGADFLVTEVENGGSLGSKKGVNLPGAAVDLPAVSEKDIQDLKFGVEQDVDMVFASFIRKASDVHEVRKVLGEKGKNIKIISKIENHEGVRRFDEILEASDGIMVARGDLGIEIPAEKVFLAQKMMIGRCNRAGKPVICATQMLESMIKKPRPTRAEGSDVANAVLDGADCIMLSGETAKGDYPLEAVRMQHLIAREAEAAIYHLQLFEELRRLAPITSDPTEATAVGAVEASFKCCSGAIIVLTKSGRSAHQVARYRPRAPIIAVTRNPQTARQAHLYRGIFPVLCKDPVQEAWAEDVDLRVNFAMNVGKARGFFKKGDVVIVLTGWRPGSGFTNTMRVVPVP

CCOC(=O)c1ccc(N)cc1
inactive: [1]

C/C=C/c1ccc(O)c(OC)c1
not listed: [1] | [15] | [16] | [17] | [18] | [19] | [20]
inactive: all other assays above

CN(C)CCC[C@@]1(c2ccc(F)cc2)OCc2cc(C#N)ccc21
inactive: [15] | [1] | [17] | [18]
active: [16] 10 µM

CCN(CC)CCNC(=O)COc1ccc(OC)cc1
inactive: [1]

NS(=O)(=O)Cc1noc2ccccc12
inactive: [15] | [19] | [16] | [17] | [18]

CN1CCC[C@@H]1CCO[C@](C)(c1ccccc1)c1ccc(Cl)cc1
inactive: [17] | [18]
active: [20] 10 µM

CCOc1ccccc1C(N)=O
not listed: [1] | [15] | [16] | [17] | [18] | [19] | [20]
inactive: all other assays above

C=C[C@H]1CN2CC[C@H]1C[C@@H]2[C@@H](O)c1ccnc2ccc(OC)cc12
not listed: [1] | [7] | [15] | [16] | [17] | [18] | [19] | [20]
inactive: all other assays above

COc1ccc(C(Cl)=C(c2ccc(OC)cc2)c2ccc(OC)cc2)cc1
not listed: [10] | [13] | [15] | [16] | [17] | [18] | [19] | [20]
inactive: all other assays above

NC(=O)c1ccccc1O
not listed: [15] | [16] | [17] | [18] | [19] | [20]
inactive: all other assays above

CCC(Cc1c(I)cc(I)c(N)c1I)C(=O)O (centres undefined)
inactive: [1]

COc1ccc(C(=O)c2ccccc2O)c(O)c1
inactive: [1]

O=C(O)CCNC(=O)c1ccccc1
inactive: [1]

CC(=O)NCCCCCC(=O)O
inactive: [1]

COc1cc([C@H]2Oc3cc([C@H]4Oc5cc(O)cc(O)c5C(=O)[C@@H]4O)ccc3O[C@@H]2CO)ccc1O
not listed: [1] | [15] | [16] | [17] | [18] | [19] | [20]
inactive: all other assays above

CN(C)C(=O)Nc1ccc(Cl)c(Cl)c1
inactive: [1]

COc1cc(C(=O)NCc2ccc(OCCN(C)C)cc2)cc(OC)c1OC
inactive: [1]

CCCN(CCC)S(=O)(=O)c1ccc(C(=O)O)cc1
not listed: [15] | [16] | [17] | [18] | [19] | [20]
inactive: all other assays above

O=C(O)c1ccc(S(=O)(=O)N(Cl)Cl)cc1
not listed: [15] | [16] | [17] | [18] | [19] | [20]
inactive: all other assays above

CC(C)(C)NC[C@H](O)COc1nsnc1N1CCOCC1
inactive: [15] | [16] | [17] | [18]

Oc1ccc(Cl)cc1Cc1cc(Cl)ccc1O
inactive: [2] | [1] | [3] | [5] | [6] | [7] | [9]

C[N+]12CCC(CC1)C(OC(=O)C(O)(c1ccccc1)c1ccccc1)C2 (centres undefined)
inactive: [1]

O=C(O)CCC(=O)Nc1ccc(S(=O)(=O)Nc2nccs2)cc1
inactive: [1]

CN1CCC(OC(c2ccccc2)c2ccccc2)CC1
inactive: [1]

O=C(CCCN1CC=C(n2c(=O)[nH]c3ccccc32)CC1)c1ccc(F)cc1
inactive: [1]

Nc1ccc(S(=O)(=O)Nc2cnc3ccccc3n2)cc1
inactive: [1]

CN=C(N)NCCC[C@H](N)C(=O)O
inactive: [15] | [19] | [16] | [17] | [18]

COc1ccc(C(=O)c2ccccc2)c(O)c1
not listed: [15] | [16] | [17] | [18] | [19] | [20]
inactive: all other assays above

O=C1C(O)=C(O)C(=O)C(O)=C1O
inactive: [1]

CCCCC(CC)COC(=O)c1ccc(N(C)C)cc1 (centres undefined)
not listed: [1] | [7] | [15] | [16] | [17] | [18] | [19] | [20]
inactive: all other assays above

CCOc1ccc(NC(C)=O)cc1
not listed: [15] | [16] | [17] | [18] | [19] | [20]
inactive: all other assays above

OC[C@H]1O[C@@H]2O[C@H]3[C@H](O)[C@@H](O)[C@@H](O[C@H]4[C@H](O)[C@@H](O)[C@@H](O[C@H]5[C@H](O)[C@@H](O)[C@@H](O[C@H]6[C@H](O)[C@@H](O)[C@@H](O[C@H]7[C@H](O)[C@@H](O)[C@@H](O[C@H]8[C@H](O)[C@@H](O)[C@@H](O[C@H]1[C@H](O)[C@H]2O)O[C@@H]8CO)O[C@@H]7CO)O[C@@H]6CO)O[C@@H]5CO)O[C@@H]4CO)O[C@@H]3CO
not listed: [1] | [13] | [15] | [16] | [17] | [18] | [19] | [20]
inactive: all other assays above

COC(=O)C(c1ccccc1Cl)N1CCc2sccc2C1 (centres undefined)
inactive: [1]

NC(N)=NCc1cccc(I)c1
inactive: [19] | [16] | [17] | [18]

NCCNc1cccc2ccccc12
inactive: [3] | [4] | [5] | [6] | [7] | [8] | [9] | [10] | [11] | [12] | [14]

Oc1c(Cl)cc(Cl)c(Cl)c1Cc1c(O)c(Cl)cc(Cl)c1Cl
active: [8] 50.1 µM
inactive: [5] | [9]
